Records with an inconclusive call do not appear. Calls of active or inactive are those of the source. Unless noted, calls follow the shape of the dose curve; as a rule, active = well fitted curve in the direction sought with a large enough effect; inconclusive = small, poorly fitted or top-dose-only effect, or another doubt; inactive = no such curve, though single readings can be large; an effect the other way counts as inactive or inconclusive.

From PubChem BioAssay (NCATS) come the findings set out here.

Experiment [1] can be described thus: AP1 Signaling Pathway (AID 357; active = well fitted curve in either direction with a large enough effect, not every such curve was filed as active;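 also: ME-180 reporter cells stimulated with EGF at its EC50 level; % is scaled to controls: 0 for no effect and ±100 for the full control effect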). The method in brief:
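Read-out was the 460nm/530nm emission ratio (excitation 405nm) after CCF4 loading for 2.5 hours at room temperature. Cells carried an AP-1-driven beta-lactamase reporter, were stimulated with EC50 EGF plus compound for 5 hours, and AC50 values came from titrations.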

Experiment [2] has as its target Cytochrome P450 1A2 (Homo sapiens) (UniProt P05177). The experiment can be described thus: p450-cyp1a2 (AID 410; calls by dose curve;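 also: -100% = full effect of reference inhibitor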). The essentials: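 20nM CYP1A2, 100uM Luciferin-ME (=Km), 100mM KPO4; cpd 10 min RT; +NADPH regen, 60 min RT; stop/detect 20 min; luminescence. Normalized to furafylline 57 uM = full inhibition.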
Experiment [3] is described as follows: NFAT Signaling Pathway (AID 444; active = well fitted curve in either direction with a large enough effect, not every such curve was filed as active;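 also: carbachol stimulus at about its EC50 of 1 µM final; % is scaled to controls: 0 for no effect and ±100 for the full control effect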). As to conditions: Jurkat NFAT-bla M1, carbachol, beta-lactamase ratio, 5 h; at 17.2 µM (top of the series) unless noted. The essentials:
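Read-out: CCF4 FRET ratio (460 nm/530 nm) after 1 h RT dye loading, used for %activity and AC50 from titration series. Cells: Jurkat NFAT-β-lactamase/M1 line, treated with compound plus 1 uM carbachol for 5 h, 37 °C.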

The nature of experiment [4]: Stat Signaling Pathway (AID 446; active = well fitted curve in either direction with a large enough effect, not every such curve was filed as active;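 also: ME-180 cervical cancer cells given 40 pM IL-6 alongside compound; SIE-controlled beta-lactamase reporter measured as 460/530 nm FRET emission ratio; % is scaled to controls: 0 for no effect and ±100 for the full control effect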). The method in brief: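 Overnight-plated ME-180 cells bearing a STAT Inducible Element beta-lactamase reporter; 5 h co-exposure to compound and 40 pM IL-6; values normalized to 300 pM IL-6 and 125 nM JAK inhibitor controls.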
In experiment [5] the target is Glucocorticoid receptor (Homo sapiens) (UniProt P04150). The experiment can be described thus: GR-GFP Redistribution (AID 450;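 active = compounds whose dose series gives a full or clear partial fitted curve of increased nuclear translocation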; also: potency is read from the fitted curve at half-maximal effect). As to conditions: U2OS GR-GFP nuclear translocation, laser cytometry, 2 h.
Sequence of Glucocorticoid receptor (Homo sapiens) (P04150 whole entry, looked up, the tested form may be a part): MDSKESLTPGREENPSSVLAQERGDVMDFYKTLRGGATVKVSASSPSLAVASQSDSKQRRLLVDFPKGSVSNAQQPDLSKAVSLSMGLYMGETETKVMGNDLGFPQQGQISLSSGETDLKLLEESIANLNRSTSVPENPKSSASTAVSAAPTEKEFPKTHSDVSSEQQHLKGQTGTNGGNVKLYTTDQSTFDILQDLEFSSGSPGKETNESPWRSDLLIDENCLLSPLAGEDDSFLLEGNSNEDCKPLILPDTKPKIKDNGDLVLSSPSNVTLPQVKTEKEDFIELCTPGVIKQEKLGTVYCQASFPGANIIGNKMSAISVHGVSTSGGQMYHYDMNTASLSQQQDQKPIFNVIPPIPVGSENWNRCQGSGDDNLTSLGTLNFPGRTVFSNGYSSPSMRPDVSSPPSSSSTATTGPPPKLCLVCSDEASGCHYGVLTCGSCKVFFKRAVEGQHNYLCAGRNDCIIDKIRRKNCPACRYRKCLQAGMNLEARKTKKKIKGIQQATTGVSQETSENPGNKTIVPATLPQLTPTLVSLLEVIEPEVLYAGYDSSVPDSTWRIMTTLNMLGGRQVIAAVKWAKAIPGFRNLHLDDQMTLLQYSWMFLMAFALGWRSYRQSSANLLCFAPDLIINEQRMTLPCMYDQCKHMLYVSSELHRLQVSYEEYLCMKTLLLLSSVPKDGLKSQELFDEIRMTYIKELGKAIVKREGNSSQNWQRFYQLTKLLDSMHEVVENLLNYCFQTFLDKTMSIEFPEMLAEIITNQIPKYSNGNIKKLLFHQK
Experiment [6] has the same target. Briefly: GR-EFC Redistribution (AID 451; calls by dose curve; also: potency is read from the fitted curve at half-maximal effect). As to conditions: CHO-K1 GR-EFC translocation, beta-gal luminescence, 2 h. The method in brief: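 Translocation of GR-ED fusion to nuclear EA restores b-gal, read by luminescence after 1 h room-temperature detection. Engineered CHO-K1 biosensor cells, 1,000/well, exposed 2 h at 37 C to titrations up to 46 uM final.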
In experiment [7] the target is Mitogen-activated protein kinase 10 (Mus musculus) (UniProt Q61831). Briefly: JNK3 AlphaScreen Assay (AID 530; active = well fitted curve in either direction with a large enough effect, not every such curve was filed as active;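 also: kinase came from lysate of stimulated human HepG2 cells; signal reports phosphorylation of biotinylated GST-cJun 1-79 at Ser73 with 10 µM ATP; % is scaled to controls: 0 for no effect and ±100 for the full control effect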). The essentials:
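Kinase buffer: 20 mM Tris-HCl pH 7.6, 10 mM MgCl2, 1 mM DTT, 0.1 mM Na3VO4, 0.01% Tween-20; ATP 10 uM. Substrate biotin-GST-cJun(1-79), enzyme from activated HepG2 lysates. Detection by Ser73 phospho-antibody AlphaScreen.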
A general note: In Alpha technology, singlet oxygen from a donor bead excites a nearby acceptor bead.

In experiment [8] the target is 3',5'-cyclic-AMP phosphodiesterase 4B (Homo sapiens) (UniProt Q07343). Briefly: qHTS Assay for Inhibitors of PDE-IV (AID 607; active = well fitted activation curve with a large enough effect in the main read-out, with a control signal flat, not every such curve was filed as active; also: % of control where 0% means no effect). The essentials: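 Live HEK293 cells with a modified cyclic nucleotide-gated (CNG) channel report intracellular cAMP via membrane-potential dye fluorescence (ex 535/em 590 nm). Endogenous PDE-IV was targeted. Compounds were tested at up to 22.9 uM final; RO 20-1724 100 uM served as control.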
Sequence of 3',5'-cyclic-AMP phosphodiesterase 4B (Homo sapiens) (Q07343 whole entry, looked up): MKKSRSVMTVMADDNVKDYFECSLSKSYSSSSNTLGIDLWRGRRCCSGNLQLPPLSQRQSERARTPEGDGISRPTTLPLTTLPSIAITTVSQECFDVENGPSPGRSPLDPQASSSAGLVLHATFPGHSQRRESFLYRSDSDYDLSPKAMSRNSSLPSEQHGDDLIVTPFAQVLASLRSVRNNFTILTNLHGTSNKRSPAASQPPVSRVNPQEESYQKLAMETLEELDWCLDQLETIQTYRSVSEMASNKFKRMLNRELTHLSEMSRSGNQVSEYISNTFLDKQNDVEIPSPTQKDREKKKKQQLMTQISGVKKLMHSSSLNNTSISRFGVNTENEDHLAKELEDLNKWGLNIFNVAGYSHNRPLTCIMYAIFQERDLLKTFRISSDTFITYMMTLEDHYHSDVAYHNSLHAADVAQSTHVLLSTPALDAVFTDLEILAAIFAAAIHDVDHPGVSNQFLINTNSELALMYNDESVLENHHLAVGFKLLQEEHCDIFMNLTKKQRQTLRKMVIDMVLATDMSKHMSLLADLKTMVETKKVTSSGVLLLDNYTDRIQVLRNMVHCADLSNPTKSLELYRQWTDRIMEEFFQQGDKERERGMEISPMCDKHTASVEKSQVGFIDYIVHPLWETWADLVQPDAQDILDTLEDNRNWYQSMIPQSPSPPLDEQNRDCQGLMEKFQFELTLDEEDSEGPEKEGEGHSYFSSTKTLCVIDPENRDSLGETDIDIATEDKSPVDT
A general note: Quantitative high-throughput screening tests each substance at several concentrations.

A short description of experiment [9]: qHTS Assay for Lipid Storage Modulators (AID 1519; calls by dose curve). To be noted: Drosophila S3 cells, BODIPY lipid droplet/cell ratio, laser cytometry, cells loaded with oleic acid; for activity change, negative = inhibition: at 25.7 µM (top of the series). The method in brief:
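Cells seeded at 5,000 per well were treated with compounds over a concentration series and loaded with oleic acid (400 uM, as added). Lipid droplet fluorescence (488 nm excitation, 500-530 nm channel) was read by laser-scanning cytometry and normalized to 20 uM Triacsin C.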

Experiment [10] deals with Ubiquitin carboxyl-terminal hydrolase 1 (Homo sapiens) (UniProt O94782). Briefly: Inhibitors of USP1/UAF1: Pilot qHTS (AID 504865).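 Also: rhodamine fluorescence freed from ubiquitin-rhodamine substrate followed over time; top concentration of the series differs between compounds; % is scaled to controls: 0 for no effect and ±100 for the full control effect; nearly all actives have a fitted effect of over 35% in size.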 The method in brief:
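1nM USP1/UAF1 + cpd, 15 min RT; start w/ Ub-Rho 150nM final; kinetic FL 480/540 nm, 6 reads q60 s. Buffer 50mM HEPES pH 7.8, 0.5mM EDTA, 1mM TCEP, 0.01% Tween-20, 0.1 mg/ml BSA.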

Experiment [11] can be described thus: S16 Schwann cell viability assay (CellTiter-Glo assay) (AID 624031).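 Also: native untransfected S16 rat Schwann cells; plate controls were DMSO-treated cells for no effect and cell-free wells for full effect; nearly all actives have a fitted effect of over 70% in size.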 The method in brief:
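Parental S16 cells, 24 h compound, 37 °C. ATP-luminescence viability; DMSO = 0% activity, empty wells as reference; curves classified by fit quality and efficacy.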
In general terms: ATP-based viability assays read luminescence as a measure of living cells.

Experiment [12] is described as follows: S16 Schwann cell PMP22 intronic element firefly luciferase assay (AID 624032).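 Also: plate controls were DMSO for no effect and PTC124 positive control mean for full effect; nearly all actives have a fitted effect of over 30% in size.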 The essentials: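 Luciferase reporter of PMP22 intronic-element expression in stably transfected S16 rat Schwann cells, read by ONE-Glo luminescence after 24 h compound exposure at 37 C. Activity scaled between DMSO (0%) and positive-control PTC124; concentration-effect curves quality-classified.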

Experiment [13] can be described thus: qHTS profiling for inhibitors of Plasmodium falciparum proliferation (AID 504749).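 Also: 0% = DMSO vehicle and full inhibition = artemisinin control; nearly all actives have a fitted effect of over 60% in size.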 As to conditions: P. falciparum in erythrocytes, SYBR Green DNA, 72 h, at 12.8 µM (top of the series). The essentials:
(§1)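 In a 72 h erythrocytic culture (37 C, humidified, 5% CO2) at 2.5% hematocrit and 0.3% starting parasitemia, compounds were tested; SYBR Green I in detergent lysis buffer stained parasite DNA overnight.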

Experiment [14] has as its system 3D7. The experiment is described as above. To be noted: P. falciparum in erythrocytes, SYBR Green DNA, 72 h; series mostly up to 12.8 µM. The method in brief: as §1
The subject of experiment [15] is AS120. Described as above. As to conditions: P. falciparum in erythrocytes, SYBR Green DNA, 72 h; series mostly up to 12.8 µM. The essentials: as §1
The subject of experiment [16] is ATS189. The experiment is described as above. To be noted: P. falciparum in erythrocytes, SYBR Green DNA, 72 h; series mostly up to 12.8 µM. The method in brief:
as §1

Experiment [17] has as its system CP217. The description is as above. To be noted: P. falciparum in erythrocytes, SYBR Green DNA, 72 h; series mostly up to 12.8 µM. The method in brief:
as §1

In experiment [18] the test system is CP247. The experiment is described as above. As to conditions: P. falciparum in erythrocytes, SYBR Green DNA, 72 h; series mostly up to 12.8 µM. The essentials:
as §1

For experiment [19], the system named is CP250. The experiment is described as above. As to conditions: P. falciparum in erythrocytes, SYBR Green DNA, 72 h; series mostly up to 12.8 µM. The essentials: as §1
The subject of experiment [20] is SC27B. The experiment is described as above. To be noted: P. falciparum in erythrocytes, SYBR Green DNA, 72 h; series mostly up to 12.8 µM. The essentials:
as §1

Setting [21] is: measured here: cell count channel max response.
Where [22] appears, read: measured here: lipid channel max response.

Sequence of Cytochrome P450 1A2 (Homo sapiens) (P05177 whole entry, looked up): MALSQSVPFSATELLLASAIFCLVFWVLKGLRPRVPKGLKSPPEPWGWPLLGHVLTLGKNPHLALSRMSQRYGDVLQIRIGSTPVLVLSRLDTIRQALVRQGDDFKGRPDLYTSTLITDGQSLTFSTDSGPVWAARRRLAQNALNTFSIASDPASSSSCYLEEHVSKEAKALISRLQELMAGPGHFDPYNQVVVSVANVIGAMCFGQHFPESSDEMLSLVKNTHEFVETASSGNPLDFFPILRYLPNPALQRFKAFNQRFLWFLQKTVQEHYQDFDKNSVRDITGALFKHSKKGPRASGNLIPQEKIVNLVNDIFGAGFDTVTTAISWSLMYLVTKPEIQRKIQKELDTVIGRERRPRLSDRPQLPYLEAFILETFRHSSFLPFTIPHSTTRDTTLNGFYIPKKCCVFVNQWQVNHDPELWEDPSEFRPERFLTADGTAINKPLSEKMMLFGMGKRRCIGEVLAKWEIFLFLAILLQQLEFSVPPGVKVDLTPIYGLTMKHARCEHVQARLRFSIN
Sequence of Ubiquitin carboxyl-terminal hydrolase 1 (Homo sapiens) (O94782 whole entry, looked up): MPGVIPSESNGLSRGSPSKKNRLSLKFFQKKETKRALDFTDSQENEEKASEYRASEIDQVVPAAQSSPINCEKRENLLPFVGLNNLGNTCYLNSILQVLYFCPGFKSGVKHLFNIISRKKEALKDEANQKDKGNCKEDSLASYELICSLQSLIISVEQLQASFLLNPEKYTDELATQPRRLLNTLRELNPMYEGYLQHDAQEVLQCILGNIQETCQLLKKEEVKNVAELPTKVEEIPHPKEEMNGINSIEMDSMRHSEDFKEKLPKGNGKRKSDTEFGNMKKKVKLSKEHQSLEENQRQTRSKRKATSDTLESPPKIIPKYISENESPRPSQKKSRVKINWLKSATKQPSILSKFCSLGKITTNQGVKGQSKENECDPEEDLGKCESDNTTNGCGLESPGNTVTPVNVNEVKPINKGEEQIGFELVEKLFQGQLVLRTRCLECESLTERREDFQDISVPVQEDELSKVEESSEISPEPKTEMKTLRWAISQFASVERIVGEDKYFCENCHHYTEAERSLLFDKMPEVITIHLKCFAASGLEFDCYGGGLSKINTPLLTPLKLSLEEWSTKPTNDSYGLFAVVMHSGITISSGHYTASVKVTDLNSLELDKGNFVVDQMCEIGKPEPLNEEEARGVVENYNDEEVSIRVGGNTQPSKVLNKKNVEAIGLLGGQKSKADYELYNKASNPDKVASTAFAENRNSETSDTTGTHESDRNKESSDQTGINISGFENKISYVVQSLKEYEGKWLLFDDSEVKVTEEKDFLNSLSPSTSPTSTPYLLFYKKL

With `C/C(=C(/CCO)SSC[C@@H]1CCCO1)N(C=O)Cc1cnc(C)nc1N`, the molecule was called inactive in experiment [1], in experiment [4] and in experiment [8]. Moreover, the Potency entry in [2], in experiment [7] and in experiment [10] was “inactive” throughout. The activity change, negative = inhibition in [3] was -21.3% (inactive); in experiment [9], -0.641% (inactive). In addition, the Potency in experiment [5] and in [6] was > 20.6 µM (inactive) each time. Besides, the max response is -21% in [9] (setting [21]) and -20.8% in experiment [9] (setting [22]).
Consider `CC[C@@H]1OC(=O)[C@H](C)[C@H](O[C@@H]2C[C@](C)(OC)[C@H](O)[C@H](C)O2)[C@H](C)[C@H](O[C@@H]2O[C@@H](C)C[C@@H](N(C)C)[C@@H]2O)[C@](C)(O)C[C@H](C)C(=NOCOCCOC)[C@H](C)[C@H](O)[C@]1(C)O`, for which the outcome in [1], in [4], in experiment [8] and in [11] was inactive. Further, the Potency result in [2], in experiment [7], in [12], in experiment [14], in experiment [15] and in experiment [16] was “inactive” each time. Moreover, the Potency result in [17], in experiment [18], in [19] and in experiment [20] was “inactive” in each case. Further, the results for the activity change, negative = inhibition in experiment [3] and in experiment [9] were -1.03% (inactive) and 0.83% (inactive), respectively. Further, the Potency in experiment [5] and in experiment [6] was > 20.6 µM (inactive) in each case. Also, the max response in [9] (setting [21]) is -2.35%; in experiment [9] (setting [22]), -1.19%. Besides, the activity, negative = inhibition in experiment [13] (parasite line B) is -20.4% (inactive).
Turning to `CO[C@]1(NC(=O)C2SC(=C(C(N)=O)C(=O)O)S2)C(=O)N2C(C(=O)O)=C(CSc3nnnn3C)CS[C@H]21` (some centres not stated), the call in experiment [1], in [4], in [8] and in experiment [11] was inactive. For the same molecule, the Potency entry in experiment [2], in experiment [7], in experiment [12], in experiment [14], in experiment [15] and in experiment [16] was “inactive” each time. Moreover, the Potency result in [17], in experiment [18], in [19] and in [20] was “inactive” in each case. Further, the activity change, negative = inhibition in experiment [3] is 13.4% (inactive); in experiment [9], 0.935% (inactive). Further, the Potency in [5] and in [6] was > 20.6 µM (inactive) in each case. Besides, the max response in experiment [9] (setting [21]) came to 0.185%; in [9] (setting [22]), 1.63%. In addition, the activity, negative = inhibition was -5.23% (inactive) in experiment [13] (parasite line A) and -0.327% (inactive) in [13] (parasite line B).
Regarding `NC[C@@H]1O[C@H](O[C@@H]2[C@H](O[C@@H]3O[C@H](CO)[C@@H](COC[C@H]4O[C@@H](CN)[C@@H](O)[C@@H](O)[C@@H]4N)[C@@H]3O)[C@@H](O)[C@@H](N)C[C@H]2N)[C@@H](N)[C@H](O)[C@@H]1O`, the outcome in [1], in experiment [4] and in experiment [8] was inactive. The Potency result in experiment [2], in experiment [7] and in experiment [10] was “inactive” in each case. Besides, the activity change, negative = inhibition is -1.32% (inactive) in [3] and -1.17% (inactive) in experiment [9]. Further, the Potency in [5] and in experiment [6] was > 20.6 µM (inactive) in each case. The max response in [9] (setting [21]) was 1.11%; in experiment [9] (setting [22]) it was 2.23%.
As for `Nc1ccccc1S(N)(=O)=O`, the molecule was called inactive in experiment [1], in experiment [4] and in [8]. In addition, the Potency result in experiment [2], in experiment [7] and in experiment [10] was “inactive” each time. In addition, the results for the activity change, negative = inhibition in experiment [3] and in experiment [9] were -3.4% (inactive) and -3% (inactive), respectively. The Potency in experiment [5] and in experiment [6] was > 20.6 µM (inactive) throughout. In addition, the max response in [9] (setting [21]) is -21%; in [9] (setting [22]) it was -21.4%.
As to `COc1ccc([C@@H]2CC(=O)c3c(O)cc(O[C@H]4O[C@@H](CO[C@H]5O[C@@H](C)[C@@H](O)[C@@H](O)[C@@H]5O)[C@@H](O)[C@@H](O)[C@@H]4O)cc3O2)cc1O`, the molecule was called inactive in experiment [1], in experiment [4], in experiment [8] and in experiment [11]. For the same molecule, the Potency result in [2], in experiment [7], in experiment [10], in experiment [12], in experiment [14] and in [15] was “inactive” each time. In addition, the Potency result in [16], in experiment [17], in experiment [18], in [19] and in [20] was “inactive” in each case. Further, the activity change, negative = inhibition was 6.75% (inactive) in experiment [3] and -0.902% (inactive) in experiment [9]. For the same molecule, the Potency in [5] and in [6] was > 20.6 µM (inactive) throughout. Further, the figures for the max response in [9] (setting [21]) and in experiment [9] (setting [22]) were -12% and -8.76%, respectively. The figures for the activity, negative = inhibition in experiment [13] (parasite line A) and in [13] (parasite line B) were 5.87% (inactive) and -4.16% (inactive), respectively.
